Data from PubChem BioAssay (EPA / NIEHS).
Several values for one entry are separate records, joined by “and”; a condition that tells them apart may be missing. Equal entries are not always repeated. Results filed as inconclusive are left out. More than one record can exist for a structure, and the calls need not agree. Activity calls are given as the source filed them. How the source made its calls, unless noted: active means hit-call score of the fitted dose curve at least 0.9, where 1 is the maximum; inconclusive means response in the unintended direction; inactive means score below 0.9.

Assays:
[1] = STM_H9_CystineISnorm_perc: Stemina devTOX quickPredict H9 human embryonic stem cell (hESC)-based Assay for Cystine (CYSS) Metabolite Biomarker, Normalized (AID 2283713; active means hit-call score of the fitted dose curve at least 0.9, where 1 is the maximum; inactive means score below 0.9)
In short: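 Cystine in spent media from the last 24 h of a 72 h H9 hESC exposure (daily re-dosing), measured by UPLC-HRMS. Values normalized to isotopic internal standard, then to 0.1% DMSO; viability via CellTiter-Fluor.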

[2] = STM_H9_OrnCyssISnorm_ratio: Stemina devTOX quickPredict H9 human embryonic stem cell (hESC)-based Assay for Ornithine (ORN):Cystine (CYSS) Ratio (AID 2283714)
In short: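 Ratio of internal-standard-normalized ornithine to cystine, measured by UPLC-HRMS in spent media from the last 24 h. H9 cells kept pluripotent, dosed 72 h with daily media and compound renewal; DMSO 0.1% serves as baseline.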

[3] = Tanguay_ZF_120hpf_ActivityScore_legacy: (Legacy) Oregon State University Tanguay Lab 120 Hour Post-fertilization zebrafish Assay Score for Activity (AID 2283742);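 on AC50: dechorionated Tropical 5D wild-type zebrafish embryos held singly per well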
In short: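 Binary scoring of mortality and morphology by brightfield at 24 and 120 hpf, summarised into one activity score from 18 components relative to DMSO. Wild-type Tropical 5D zebrafish, chorion removed at 4 hpf, static exposure 6–120 hpf, 28 °C.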

[4] = ACEA_AR_antagonist_AUC_viability: ACEA Biosciences xCELLigence Real-Time Cell Analysis on Androgen Receptor Antagonism for Viability (AID 2283776);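 further: 22Rv1 human prostate cancer cells growing on impedance electrode plates; area under impedance growth curve at 80 h after dosing as viability; hits lower the growth signal relative to DMSO meaning cytotoxicity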
In short: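 Viability endpoint from label-free cell-index monitoring: 22Rv1 cultures treated with an eight-point 1:4 dilution series starting at 100 uM final, AUC at 80 h fitted against DMSO.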

[5] = CEETOX_H295R_MTT_cell_viability: Viability Assessment in the CeeTox HT-H295R MTT Assay (AID 2283718; active means hit-call score of the fitted dose curve at least 0.9, where 1 is the maximum; inactive means score below 0.9;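 on AC50: curve fitted both ways so AC50 may mark viability loss or gain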)
In short: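 MTT reduction (0.5 mg/ml, 4 h at 37 C; absorbance at 570 and 650 nm) gave viability as background-corrected percent change versus controls. H295R cells had 48 h forskolin (10 uM) prestimulation, then 48 h chemical exposure at 0.1% DMSO.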

[6] = target: Luciferin 4-monooxygenase (Photinus pyralis) (UniProt P08659); test: CCTE_Simmons_QuantiLum_inhib_2: CCTE's Firefly Luciferase Inhibition Assay, Simmons Lab (AID 2283767)
Chain of Luciferin 4-monooxygenase (Photinus pyralis) (P08659 whole entry, looked up): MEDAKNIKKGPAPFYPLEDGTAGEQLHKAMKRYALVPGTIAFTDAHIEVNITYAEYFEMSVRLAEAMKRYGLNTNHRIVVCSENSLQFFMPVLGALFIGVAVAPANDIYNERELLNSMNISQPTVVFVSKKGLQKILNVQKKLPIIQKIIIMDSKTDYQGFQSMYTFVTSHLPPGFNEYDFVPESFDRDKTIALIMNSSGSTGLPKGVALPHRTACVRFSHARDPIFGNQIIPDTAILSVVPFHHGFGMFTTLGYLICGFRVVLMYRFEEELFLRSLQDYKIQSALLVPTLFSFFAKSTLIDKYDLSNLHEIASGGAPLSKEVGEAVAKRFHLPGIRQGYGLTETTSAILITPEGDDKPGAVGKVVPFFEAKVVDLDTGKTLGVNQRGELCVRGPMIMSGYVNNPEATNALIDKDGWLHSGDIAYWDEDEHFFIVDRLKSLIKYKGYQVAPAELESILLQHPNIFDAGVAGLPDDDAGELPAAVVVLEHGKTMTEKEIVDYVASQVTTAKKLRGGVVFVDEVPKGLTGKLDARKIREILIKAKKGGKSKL
In short: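 Eight test concentrations, 5 nM up to 87.5 uM final, preincubated 30min at 37C in the dark with purified luciferase (0.5% DMSO final). Detection reagent (150uM D-luciferin, 147uM dATP, 75uM CoA, pH 7.8) injected per well before kinetic luminescence read; three replicates.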

[7] = target: zebrafish Estrogen Receptor (ESR1), esr1 (gene 259252) (UniProt P57717); test: ATG_zfER1_XSP1: Attagene TRANS-FACTORIAL Multi-Species (XSP1) HepG2 Assay for zebrafish Estrogen Receptor (ESR1) (AID 2283772)
Chain of zebrafish Estrogen Receptor (ESR1), esr1 (gene 259252) (P57717 whole entry, looked up, the tested form may be a part): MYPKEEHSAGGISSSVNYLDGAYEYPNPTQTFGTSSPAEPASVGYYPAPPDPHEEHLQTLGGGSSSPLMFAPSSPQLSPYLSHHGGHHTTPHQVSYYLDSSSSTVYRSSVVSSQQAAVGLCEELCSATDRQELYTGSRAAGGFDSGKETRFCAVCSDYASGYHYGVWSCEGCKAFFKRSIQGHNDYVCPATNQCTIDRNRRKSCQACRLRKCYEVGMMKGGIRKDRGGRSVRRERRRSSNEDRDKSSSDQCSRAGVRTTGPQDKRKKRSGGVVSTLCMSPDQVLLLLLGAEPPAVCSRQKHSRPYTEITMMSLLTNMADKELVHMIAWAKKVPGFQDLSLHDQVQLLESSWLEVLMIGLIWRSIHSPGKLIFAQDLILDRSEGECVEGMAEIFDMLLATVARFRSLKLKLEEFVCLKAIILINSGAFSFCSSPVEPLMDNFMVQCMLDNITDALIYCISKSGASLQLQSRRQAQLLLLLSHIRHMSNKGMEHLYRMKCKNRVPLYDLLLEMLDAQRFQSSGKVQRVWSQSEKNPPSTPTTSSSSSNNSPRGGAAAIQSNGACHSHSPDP
In short: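 Readout: fluorescent reporter mRNA, RT-PCR plus FAM labelling, HpaI digest, capillary electrophoresis; gain-of-signal fit vs DMSO. HepG2, transient multi-reporter TRANS (NR-GAL4 chimera), 24 h chemical exposure, 3 nM 6-alpha-fluorotestosterone co-added.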

[8] = test system: zebrafish Estrogen Receptor (ESR2B), gene 317733; test: ATG_zfER2b_XSP1: Attagene TRANS-FACTORIAL Multi-Species (XSP1) HepG2 Assay for zebrafish Estrogen Receptor (ESR2B) (AID 2283773)
In short: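 Medium contained 3 nM 6-alpha-fluorotestosterone. Reporter mRNA induction by exogenous zebrafish ER2b-Gal4 chimera was read 24 h post-dose in transiently transfected HepG2 cells, using RT-PCR, fluorescent labelling, HpaI digestion and capillary electrophoresis.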

[9] = test system: frog Estrogen Receptor (ESR2), gene 100174814; test: ATG_frER2_XSP1: Attagene TRANS-FACTORIAL Multi-Species (XSP1) HepG2 Assay for frog Estrogen Receptor (ESR2) (AID 2283774)
In short: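 Reporter mRNA from a multiplexed TRANS system, measured by RT-PCR with fluorescent labelling and capillary electrophoresis, 24 hours after chemical exposure. Human HepG2 liver cells carried exogenous frog ER-Gal4 chimera; medium included 3 nM 6-alpha-fluorotestosterone; increases versus DMSO analysed.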

[10] = ArunA_CellTiter_hNP: Viability Assessment in the ArunA Biomedical's Oris Neural Crest (hNC) Cell Migration Assay (AID 2283753)
In short: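 Viability read with CellTiter 96 Aqueous One after 72 h chemical exposure of human hNP1 neuroprogenitors, which were plated on Matrigel in LIF/bFGF medium 16 h beforehand. Endpoint fitted in positive direction relative to DMSO.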

[11] = ArunA_Migration_hNC: ArunA Biomedical's Oris Neural Crest (hNC) Cell Migration Assay (AID 2283755)
In short: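 Calcein-AM fluorescence (ex494 nm/em 517 nm) in the stopper-defined detection zone quantifies migration of hNC cells after 72 h chemical exposure; 60,000 cells/well plated on Matrigel with LIF and bFGF, 16 h pre-incubation. DMSO baseline.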

[12] = ArunA_NOG_NucleusCount: ArunA Biomedical's Neurite Outgrowth (NOG) Assay for Nucleus Count (AID 2283756)
In short: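 Viable neuron count, from Hoechst nuclei passing size and intensity gates, imaged at 20x on differentiated H9-derived human neurons. Exposure lasted 48 h from seeding; activity was scored relative to DMSO.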

[13] = ArunA_NOG_BranchPointsPerNeurite: ArunA Biomedical's Neurite Outgrowth (NOG) Assay for Branch Points Per Neurite (AID 2283759)
In short: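 Automated image analysis traced neurites (processes >10 um) from valid cell bodies after Hoechst and βIII-tubulin staining. hNN cells from H9 embryonic stem cells, 48 h exposure. Fitted bidirectionally against DMSO.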

[14] = ArunA_CellTiter_hNC: Viability Assessment in the ArunA Biomedical's Oris Neural Crest (hNC) Cell Migration Assay (AID 2283752)
In short: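 After a 72 h chemical exposure, viability of hNC cells is read with CellTiter Aqueous One and fitted as signal loss relative to DMSO. Cells were seeded at 60,000/well on Matrigel and cultured 16 h at 37 C beforehand.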

[15] = ArunA_Migration_hNP: ArunA Biomedical's Oris Neuroprogenitor (hNP) Cell Migration Assay (AID 2283754)
In short: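 Readout is calcein-AM fluorescence (ex494/em517) of cells migrating into the detection zone, relative to DMSO. hNP1 cells (H9-derived) grown on Matrigel behind stoppers 16 h, then stoppers pulled and chemical applied 72 h; cytochalasin D as control.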

[16] = ArunA_NOG_NeuritesPerNeuron: ArunA Biomedical's Neurite Outgrowth (NOG) Assay for Neurites Per Neuron (AID 2283758)
In short: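 Differentiated human H9-derived neurons exposed to chemicals for 48 h from seeding, then stained with Hoechst and βIII-tubulin/DyLight 488. Automated imaging counted neurites (processes >10 um) per valid neuron; loss of signal versus DMSO scored.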

[17] = test system: zebrafish Androgen Receptor (AR), gene 100005148; test: ATG_zfAR_XSP1: Attagene TRANS-FACTORIAL Multi-Species (XSP1) HepG2 Assay for zebrafish Androgen Receptor (AR) (AID 2283771)
In short: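 Gain-of-signal versus DMSO was measured as reporter transcripts quantified by RT-PCR, fluorescent labelling and capillary electrophoresis after 24 h chemical exposure. The cells were HepG2 expressing a chimeric zebrafish AR-GAL4, co-stimulated with 3 nM 6-alpha-fluorotestosterone.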

[18] = test system: frog Estrogen Receptor (ESR1), gene 398734; test: ATG_frER1_XSP1: Attagene TRANS-FACTORIAL Multi-Species (XSP1) HepG2 Assay for frog Estrogen Receptor (ESR1) (AID 2283777)
In short: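 HepG2 cells transiently transfected with GAL4-UAS reporter units and frog ER–Gal4 chimera were dosed for 24 h with 3 nM 6-alpha-fluorotestosterone present. Reporter mRNA was measured by RT-PCR and capillary electrophoresis; gain of signal fitted versus DMSO.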

[19] = test system: Thyroperoxidase (TPO), gene 445522; test: CCTE_Simmons_GUA_TPO: CCTE's Guaiacol Assay for Thyroperoxidase (TPO) Inhibition, Simmons Lab (AID 2283750)
In short: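 Porcine thyroid microsomes (25 ug) in 200mM potassium phosphate, preincubated 30 s at 37C with compound (8 concentrations, 5 nM–87.5 uM) and 35mM guaiacol; 1mM H2O2 starts reaction. Absorbance change at 450nm over first 80 s; loss of signal versus DMSO, three replicates.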

[20] = test system: chicken Androgen Receptor (AR), gene 422165; test: ATG_chAR_XSP1: Attagene TRANS-FACTORIAL Multi-Species (XSP1) HepG2 Assay for chicken Androgen Receptor (AR) (AID 2283768)
In short: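 Reporter mRNA read by RT-PCR with fluorescent labelling and capillary electrophoresis 24 h after chemical dosing of transiently transfected HepG2 cells. Chicken AR-Gal4 chimera, partially stimulated with 3 nM 6-alpha-fluorotestosterone; activity fitted upward relative to DMSO.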

Measured: AC50

CCOC1Oc2ccc(OS(C)(=O)=O)cc2C1(C)C (stereo not drawn)
active: [1] 83 µM | [2] 84.3 µM | [4] 25.6 µM
inactive: [3]

CCCN(CCOc1c(Cl)cc(Cl)cc1Cl)C(=O)n1ccnc1
active: [5] 50 µM | [4] 57.1 µM
inactive: [5] | [3] | [6] | [7] | [8] | [9]

CCC(C)(NC(=O)c1cc(Cl)c(C)c(Cl)c1)C(=O)CCl (stereo not drawn)
inactive: [3]
active: [1] 23.9 µM | [2] 22.9 µM | [4] 22 µM

O=C(Nc1ccccc1)Nc1cnns1
active: [1] 58.7 µM | [2] 58.3 µM | [5] 65.5 µM | [4] 50 µM
inactive: [3] | [6]

O=C(NC(=O)c1c(F)cccc1F)Nc1ccc(OC(F)(F)C(F)OC(F)(F)F)c(Cl)c1 (stereo not drawn)
active: [5] 1.97 µM
inactive: [1] | [3] | [4]

Cc1[nH]c(=O)n(C(C)(C)C)c(=O)c1Cl
inactive: [1] | [3] | [4]

CCC(C)Nc1c([N+](=O)[O-])cc(C(C)(C)C)cc1[N+](=O)[O-] (stereo not drawn)
active: [5] 46.9 µM | [4] 36.6 µM
inactive: [1] | [3] | [10] | [11] | [12] | [13]

CCOCN(C(=O)CCl)c1c(C)cccc1CC
active: [3] 46 µM | [8] 29.5 µM | [9] 77.1 µM | [4] 40.9 µM
inactive: [1]

Oc1cc(Cl)ccc1Oc1ccc(Cl)cc1Cl
inactive: [5] | [3] | [14] | [10] | [15] | [11] | [12] | [16] | [13] | [6] | [17] | [7] | [18]
active: [1] 81.2 µM | [2] 75.8 µM | [5] 0.0234 µM | [3] 41.4 µM and 46.5 µM | [9] 7.05 µM | [4] 12.9 µM

Clc1ccccc1-c1nnc(-c2ccccc2Cl)nn1
inactive: [5] | [3]

O=S1OCC2C(CO1)C1(Cl)C(Cl)=C(Cl)C2(Cl)C1(Cl)Cl (stereo not drawn)
inactive: [3] | [17] | [18]
active: [1] 82 µM | [2] 77.1 µM | [8] 4.8 µM | [9] 10 µM | [4] 17.2 µM

CC(C)(C)C(O)C(Oc1ccc(Cl)cc1)n1cncn1 (stereo not drawn)
inactive: [5]
active: [1] 20.4 µM | [2] 28.3 µM | [3] 26.3 µM and 43 µM and 47 µM | [4] 39.9 µM

CCS(=O)(=O)c1cccnc1S(=O)(=O)NC(=O)Nc1nc(OC)cc(OC)n1
inactive: [5]

CC(C)(C)C(O)/C(=C\c1ccc(Cl)cc1Cl)n1cncn1 (stereo not drawn)
inactive: [5]
active: [1] 79.6 µM | [2] 74.4 µM | [3] 94.2 µM | [4] 20.3 µM

CC(C)OC(=O)Nc1cccc(Cl)c1
active: [1] 11.1 µM | [2] 11.7 µM | [3] 39.2 µM | [4] 50 µM
inactive: [5]

C#CCN1C(=O)COc2cc(F)c(N3C(=O)C4=C(CCCC4)C3=O)cc21
inactive: [5] | [3]
active: [1] 79.6 µM | [2] 93 µM | [4] 50 µM

COP(=S)(OC)Oc1ccc([N+](=O)[O-])cc1
inactive: [5] | [3] | [19] | [6] | [4]

O=S(=O)(O)C(F)(F)C(F)(F)C(F)(F)C(F)(F)C(F)(F)C(F)(F)C(F)(F)C(F)(F)F
active: [12] 0.649 µM | [16] 1.02 µM | [20] 148 µM | [9] 49.8 µM | [4] 31.4 µM and 67.5 µM | [18] 84 µM
inactive: [1] | [2] | [15] | [11] | [13] | [6] | [8]

Oc1ccc(Cl)cc1Cc1ccccc1
inactive: [1] | [2] | [5] | [6] | [7]
active: [3] 37.1 µM and 23.4 µM and 22.3 µM | [8] 3.36 µM | [9] 2.69 µM | [4] 13.8 µM | [18] 2.63 µM

O=C(O)C(F)(F)C(F)(F)C(F)(F)C(F)(F)C(F)(F)C(F)(F)C(F)(F)F
active: [4] 37.7 µM
inactive: [1] | [3] | [4]

CC1(c2ccc(Oc3ccccc3)cc2)OC(=O)N(Nc2ccccc2)C1=O (stereo not drawn)
inactive: [3] | [6]
active: [1] 2.42 µM | [2] 3.15 µM | [4] 0.883 µM

CC1(C)C(C=C(Cl)Cl)C1C(=O)OC(C#N)c1ccc(F)c(Oc2ccccc2)c1 (stereo not drawn)
active: [8] 35.5 µM | [9] 27 µM | [4] 30.1 µM | [18] 13.9 µM
inactive: [1] | [5] | [3] | [20] | [17]
